# PubChem BioAssay (EPA / NIEHS)
# Records with an inconclusive call do not appear. The source made the active and inactive calls. Rule for the calls: active = hit-call score of the fitted dose curve at least 0.9, where 1 is the maximum; inconclusive = response in the unintended direction; inactive = score below 0.9.
# What was measured:
# [1] = biological target: Peroxisome proliferator-activated receptor gamma (Homo sapiens) (UniProt P37231); experiment: ATG_PPARg_TRANS: Attagene TRANS-FACTORIAL HepG2 Assay for human Peroxisome Proliferator-activated Receptor-gamma (PPARg) (AID 2283007)
# In short: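 Human hepatoma HepG2, transient MRTU transfection, 24 h treatment. mRNA reporter signal by RT-PCR plus capillary electrophoresis, fluorescence detection; fitted for increase over DMSO negative control.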
# [2] = biological target: Nuclear receptor subfamily 1 group I member 2 (Homo sapiens) (UniProt O75469); experiment: ATG_PXR_TRANS: Attagene TRANS-FACTORIAL HepG2 Assay for human Pregnane X Receptor (PXR) (AID 2283008)
# In short: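 Transactivation by exogenous PXR–GAL4 fusion measured as reporter transcript induction after 24 h compound treatment of transfected human HepG2 cells. Read-out via RT-PCR and capillary electrophoresis of labelled fragments, fitted upward relative to DMSO.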
# [3] = biological target: human Retinoic Acid Receptor gamma (RARg), RARG (gene 5916) (UniProt P13631); experiment: ATG_RARg_TRANS: Attagene TRANS-FACTORIAL HepG2 Assay for human Retinoic Acid Receptor gamma (RARg) (AID 2283009)
# In short: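 TRANS format measured activity of exogenous NR-GAL4 fusion (RARg) in transfected HepG2 liver cells after 24 h dosing. Induced reporter RNA was detected by RT-PCR/capillary electrophoresis fluorescence, analysed in the positive direction against DMSO.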
# [4] = biological target: human RAR-related Orphan Receptor gamma (RORg), RORC (gene 6097) (UniProt P51449); experiment: ATG_RORg_TRANS: Attagene TRANS-FACTORIAL HepG2 Assay for human RAR-related Orphan Receptor gamma (RORg) (AID 2283011)
# In short: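 Reporter transcripts from a transfected RORg-GAL4 chimera in HepG2 cells were quantified 24 h after dosing by RT-PCR, 6-FAM labelling, HpaI digestion and capillary electrophoresis; increases over DMSO baseline were fitted.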
# [5] = biological target: human Retinoic Acid Receptor beta (RARb), RARB (gene 5915) (UniProt P10826); experiment: ATG_RARb_TRANS: Attagene TRANS-FACTORIAL HepG2 Assay for human Retinoic Acid Receptor beta (AID 2283004)
# In short: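 Induction of reporter mRNA from a chimeric RARb-Gal4 construct was measured by RT-PCR, FAM labelling, HpaI digestion and capillary electrophoresis. Measurements followed 24 h compound treatment of transiently transfected human HepG2 liver cells, with DMSO as baseline.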
# [6] = biological target: human RAR-related Orphan Receptor beta (RORb), RORB (gene 6096) (UniProt Q92753); experiment: ATG_RORb_TRANS: Attagene TRANS-FACTORIAL HepG2 Assay for human RAR-related Orphan Receptor beta (RORb) (AID 2283010)
# In short: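 Transfect HepG2 with multiple GAL4-UAS reporter transcription units; dose chemicals for 24 h; isolate RNA, reverse-transcribe and PCR-amplify reporter sequences; label, digest and resolve fragments by capillary electrophoresis; fit increases relative to DMSO.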
# [7] = biological target: Retinoic acid receptor alpha (Homo sapiens) (UniProt P10276); experiment: ATG_RARa_TRANS: Attagene TRANS-FACTORIAL HepG2 Assay for human Retinoic Acid Receptor alpha (RARa) (AID 2283005)
# In short: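 Reporter transcripts, measured by RT-PCR with fluorescent labeling and capillary electrophoresis after 24 h dosing, reflect activity of an exogenous human RARa–GAL4 fusion in transiently transfected HepG2. Fitted for increase relative to DMSO.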
# human RAR-related Orphan Receptor beta (RORb), RORB (gene 6096), sequence (Q92753 whole entry, looked up, the tested form may be a part): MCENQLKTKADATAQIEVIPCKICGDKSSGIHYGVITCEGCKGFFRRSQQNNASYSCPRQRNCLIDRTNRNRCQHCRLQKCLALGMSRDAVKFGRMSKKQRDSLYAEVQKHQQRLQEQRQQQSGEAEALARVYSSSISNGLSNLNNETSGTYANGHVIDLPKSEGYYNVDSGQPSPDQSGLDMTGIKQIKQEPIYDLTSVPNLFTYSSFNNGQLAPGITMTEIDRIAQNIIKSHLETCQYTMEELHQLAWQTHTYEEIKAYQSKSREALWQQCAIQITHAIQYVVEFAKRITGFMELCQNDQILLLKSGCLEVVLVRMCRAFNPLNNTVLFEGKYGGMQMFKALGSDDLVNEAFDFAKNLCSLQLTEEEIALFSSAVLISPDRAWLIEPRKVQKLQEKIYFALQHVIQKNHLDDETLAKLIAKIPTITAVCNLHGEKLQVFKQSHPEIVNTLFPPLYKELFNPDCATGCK
# human RAR-related Orphan Receptor gamma (RORg), RORC (gene 6097), sequence (P51449 whole entry, looked up, the tested form may be a part): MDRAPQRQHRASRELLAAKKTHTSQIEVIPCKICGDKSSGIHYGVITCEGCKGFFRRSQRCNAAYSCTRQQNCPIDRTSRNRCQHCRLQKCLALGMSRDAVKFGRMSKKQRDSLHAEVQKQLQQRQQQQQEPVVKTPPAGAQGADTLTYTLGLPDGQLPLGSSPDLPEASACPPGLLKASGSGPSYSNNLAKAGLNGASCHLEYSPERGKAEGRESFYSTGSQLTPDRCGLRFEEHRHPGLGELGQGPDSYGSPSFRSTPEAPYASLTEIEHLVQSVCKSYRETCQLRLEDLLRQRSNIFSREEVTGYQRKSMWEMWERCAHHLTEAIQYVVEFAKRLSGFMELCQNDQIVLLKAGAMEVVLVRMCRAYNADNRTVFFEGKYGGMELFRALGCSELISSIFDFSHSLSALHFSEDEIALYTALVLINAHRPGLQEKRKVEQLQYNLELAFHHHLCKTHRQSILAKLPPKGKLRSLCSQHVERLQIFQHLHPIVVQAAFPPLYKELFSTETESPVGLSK
# human Retinoic Acid Receptor gamma (RARg), RARG (gene 5916), sequence (P13631 whole entry, looked up, the tested form may be a part): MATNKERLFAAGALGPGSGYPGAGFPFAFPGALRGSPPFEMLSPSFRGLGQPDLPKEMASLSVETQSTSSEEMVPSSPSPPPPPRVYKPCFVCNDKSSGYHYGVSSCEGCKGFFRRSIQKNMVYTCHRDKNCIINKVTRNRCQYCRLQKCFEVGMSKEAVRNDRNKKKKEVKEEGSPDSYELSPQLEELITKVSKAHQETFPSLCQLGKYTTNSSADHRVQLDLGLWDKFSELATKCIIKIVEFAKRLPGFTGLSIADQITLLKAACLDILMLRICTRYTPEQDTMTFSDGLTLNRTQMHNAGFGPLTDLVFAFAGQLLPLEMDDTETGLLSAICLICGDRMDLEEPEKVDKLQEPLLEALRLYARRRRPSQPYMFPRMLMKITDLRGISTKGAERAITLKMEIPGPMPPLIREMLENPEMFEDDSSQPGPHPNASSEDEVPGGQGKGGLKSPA
# human Retinoic Acid Receptor beta (RARb), RARB (gene 5915), sequence (P10826 whole entry, looked up, the tested form may be a part): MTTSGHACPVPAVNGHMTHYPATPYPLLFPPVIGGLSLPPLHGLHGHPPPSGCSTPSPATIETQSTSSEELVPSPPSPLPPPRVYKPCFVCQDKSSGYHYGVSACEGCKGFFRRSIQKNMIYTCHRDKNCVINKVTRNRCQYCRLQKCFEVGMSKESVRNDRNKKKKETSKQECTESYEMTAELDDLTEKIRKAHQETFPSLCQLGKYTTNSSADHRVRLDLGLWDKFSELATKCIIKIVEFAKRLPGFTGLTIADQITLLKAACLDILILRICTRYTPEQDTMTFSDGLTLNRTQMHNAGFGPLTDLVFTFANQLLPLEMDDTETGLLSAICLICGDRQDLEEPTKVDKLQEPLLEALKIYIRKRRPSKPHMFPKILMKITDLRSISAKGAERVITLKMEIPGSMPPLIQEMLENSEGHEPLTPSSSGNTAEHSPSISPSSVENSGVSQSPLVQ
# Retinoic acid receptor alpha (Homo sapiens), sequence (P10276 whole entry, looked up, the tested form may be a part): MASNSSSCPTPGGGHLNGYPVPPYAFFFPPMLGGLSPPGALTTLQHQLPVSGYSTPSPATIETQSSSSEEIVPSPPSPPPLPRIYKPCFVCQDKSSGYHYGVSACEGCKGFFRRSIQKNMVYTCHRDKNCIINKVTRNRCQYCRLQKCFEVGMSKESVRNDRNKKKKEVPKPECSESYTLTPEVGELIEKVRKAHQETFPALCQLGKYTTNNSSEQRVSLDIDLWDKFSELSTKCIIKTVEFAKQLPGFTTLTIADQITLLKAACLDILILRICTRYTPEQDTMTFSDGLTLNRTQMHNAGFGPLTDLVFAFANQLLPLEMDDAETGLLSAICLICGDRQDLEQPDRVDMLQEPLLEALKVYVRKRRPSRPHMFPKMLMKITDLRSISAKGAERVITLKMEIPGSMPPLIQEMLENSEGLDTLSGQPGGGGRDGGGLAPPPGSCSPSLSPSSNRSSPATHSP
# Nuclear receptor subfamily 1 group I member 2 (Homo sapiens), sequence (O75469 whole entry, looked up, the tested form may be a part): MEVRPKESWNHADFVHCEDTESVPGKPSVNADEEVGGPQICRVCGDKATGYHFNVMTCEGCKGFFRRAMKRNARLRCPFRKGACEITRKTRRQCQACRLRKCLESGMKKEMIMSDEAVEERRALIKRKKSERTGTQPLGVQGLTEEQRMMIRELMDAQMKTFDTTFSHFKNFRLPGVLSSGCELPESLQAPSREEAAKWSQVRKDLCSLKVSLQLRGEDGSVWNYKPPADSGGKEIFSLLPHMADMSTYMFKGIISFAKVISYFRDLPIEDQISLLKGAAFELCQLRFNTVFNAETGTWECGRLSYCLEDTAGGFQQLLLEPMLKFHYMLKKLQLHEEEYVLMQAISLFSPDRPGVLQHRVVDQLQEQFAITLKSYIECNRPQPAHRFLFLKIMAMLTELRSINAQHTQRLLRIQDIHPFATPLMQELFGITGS
# Peroxisome proliferator-activated receptor gamma (Homo sapiens), sequence (P37231 whole entry, looked up): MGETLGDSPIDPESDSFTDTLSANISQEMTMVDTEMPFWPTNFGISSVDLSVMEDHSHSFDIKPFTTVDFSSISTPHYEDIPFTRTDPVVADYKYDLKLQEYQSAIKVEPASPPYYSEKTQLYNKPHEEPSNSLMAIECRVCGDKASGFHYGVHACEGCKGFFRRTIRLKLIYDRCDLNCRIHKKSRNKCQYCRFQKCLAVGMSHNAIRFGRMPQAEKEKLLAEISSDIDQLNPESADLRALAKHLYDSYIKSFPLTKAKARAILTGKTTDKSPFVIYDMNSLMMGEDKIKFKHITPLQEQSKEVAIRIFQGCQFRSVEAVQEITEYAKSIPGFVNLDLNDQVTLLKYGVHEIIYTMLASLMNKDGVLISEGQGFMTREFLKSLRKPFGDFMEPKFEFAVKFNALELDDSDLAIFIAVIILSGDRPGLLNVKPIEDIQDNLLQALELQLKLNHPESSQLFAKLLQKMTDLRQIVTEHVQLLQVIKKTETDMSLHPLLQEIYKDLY
smiles,measurement,setting,value
C=CC(F)(F)C(F)(F)C(F)(F)C(F)(F)F,outcome,[1],inactive
same,outcome,[2],inactive
O=C1C=CC(=O)N1c1cccc(N2C(=O)C=CC2=O)c1,outcome,[1],inactive
same,outcome,[2],inactive
same,outcome,[3],inactive
same,outcome,[4],inactive
CC=O,outcome,[5],inactive
same,outcome,[4],inactive
CCCCCCCCCC=CCC1CC(=O)OC1=O (configuration not stated),outcome,[4],inactive
CCOCCOCC,outcome,[1],inactive
same,outcome,[2],inactive
same,outcome,[6],inactive
same,outcome,[4],inactive
CC(=O)CC(C)C,outcome,[2],inactive
same,outcome,[4],inactive
Brc1ccc(Oc2ccc(Br)cc2Br)cc1,outcome,[1],inactive
same,outcome,[4],inactive
Cn1sccc1=O,outcome,[5],inactive
same,outcome,[2],inactive
NCc1cccc(CN)c1,outcome,[1],inactive
same,outcome,[2],inactive
same,outcome,[4],inactive
COc1cc([N+](=O)[O-])ccc1N,outcome,[2],inactive
FC(F)(F)C(F)(F)C(F)(F)Br,outcome,[7],inactive
same,outcome,[1],inactive
same,outcome,[2],inactive
same,outcome,[3],inactive
CCCCCCCCCCCCOC(=O)c1cc(O)c(O)c(O)c1,outcome,[7],inactive
same,AC50,[1],20.8 µM (active)
same,AC50,[2],10.6 µM (active)
same,outcome,[3],inactive
O=C(C=C(O)C(F)(F)F)C(F)(F)F,outcome,[1],inactive
same,outcome,[2],inactive
same,outcome,[3],inactive
O=C(O)C(=O)O,outcome,[5],inactive
same,outcome,[2],inactive
same,outcome,[6],inactive
C/C=C/C(=O)C1=C(C)CCCC1(C)C,AC50,[1],64.7 µM (active)
same,AC50,[2],19.8 µM (active)
same,outcome,[4],inactive
C=CC(=O)OCCN(CC)CC,outcome,[5],inactive
same,outcome,[7],inactive
same,outcome,[1],inactive
same,outcome,[3],inactive
same,outcome,[4],inactive
O=C1OC(=O)c2cc(-c3ccc4c(c3)C(=O)OC4=O)ccc21,outcome,[2],inactive
same,outcome,[6],inactive
CCCCCCCCCCCC(=O)NCCCN(C)C,outcome,[2],inactive
COc1ccc(C#N)cc1,outcome,[1],inactive
same,outcome,[2],inactive
same,outcome,[3],inactive
same,outcome,[6],inactive
CCC(C)c1nccnc1OC (configuration not stated),outcome,[5],inactive
same,outcome,[7],inactive
same,outcome,[1],inactive
same,outcome,[4],inactive
Oc1c(Cl)ccc(Cl)c1Cl,outcome,[7],inactive
same,AC50,[1],19.5 µM (active)
same,outcome,[2],inactive
same,outcome,[3],inactive
same,outcome,[6],inactive
COc1ccccc1NC(=O)c1cc2ccccc2cc1O,AC50,[1],8.06 µM (active)
same,AC50,[2],1.23 µM (active)
same,outcome,[3],inactive
c1cc[nH]c1,outcome,[5],inactive
same,outcome,[1],inactive
same,outcome,[3],inactive
same,outcome,[6],inactive
CC(C)(C)c1ccc(CCC=O)cc1,outcome,[1],inactive
same,AC50,[2],29.3 µM (active)
same,outcome,[4],inactive
CCOC(=O)c1nc(C(Cl)(Cl)Cl)n(-c2ccc(Cl)cc2Cl)n1,AC50,[1],40.4 µM (active)
same,AC50,[2],7.68 µM (active)
FC1(F)C=CC(F)(F)C1(F)F,outcome,[5],inactive
same,outcome,[1],inactive
same,outcome,[2],inactive
O=S(=O)(O)c1ccccc1,outcome,[1],inactive
same,outcome,[2],inactive
same,outcome,[3],inactive
same,outcome,[6],inactive
Cc1ccc(S(=O)(=O)O)cc1,outcome,[5],inactive
same,outcome,[7],inactive
same,outcome,[2],inactive
same,outcome,[6],inactive
CC1=CC(=O)c2ccccc2C1=O,outcome,[7],inactive
same,outcome,[1],inactive
same,AC50,[2],7.29 µM (active)
same,outcome,[3],inactive
same,outcome,[6],inactive
C=CC(=O)OCC(CO)(COCC(COC(=O)C=C)(COC(=O)C=C)COC(=O)C=C)COC(=O)C=C,outcome,[1],inactive
same,outcome,[2],inactive
same,outcome,[4],inactive
